Where “and” joins values, the source holds several entries; their conditions need not be identical. Equal entries are not always repeated. Out of some 5,500 compounds screened, about 2,000 (36%) were called active. Roughly 18% stayed inconclusive and do not appear here. No stated cut-off is given here; in the data, active means normalized growth mostly below about 0.91 (no sharp cut-off); inconclusive means no clear call, values can overlap the other calls; inactive means mostly above about 0.92. Some of the results follow.
Test: chemical genetic growth profiling, strain panel (AID 1159580);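 further: tested at 20 µM; growth read once vehicle control cultures reached saturation at 30 °C; 1 = growth at the plate median or of vehicle wells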
Conditions: S. cerevisiae deletion strains, growth OD

Measured: normalized growth

c1cc2c(cc1[C@H]1OC[C@H]3[C@@H]1CO[C@H]3c1ccc3c(c1)OCO3)OCO2
0.714 (active) and 0.956 (inactive): locus YJL095W, strain BCK1, stronger effect = lower value
active: locus YAL026C, strain drs2, stronger effect = lower value 0.803 | locus YAL030W, strain snc1, stronger effect = lower value 0.908 | locus YBL061C, strain skt5, stronger effect = lower value 0.918 | locus YBR009C, strain hhf1, stronger effect = lower value 0.904 | locus YBR023C, strain chs3, stronger effect = lower value 0.906 | locus YCL011C, strain gbp2, stronger effect = lower value 0.881 | locus YCL016C, strain dcc1, stronger effect = lower value 0.911 | locus YCL069W, strain vba3, stronger effect = lower value 0.919 | locus YCR088W, strain abp1, stronger effect = lower value 0.911 | locus YDL040C, strain nat1, stronger effect = lower value 0.92 | locus YDL134C, strain PPH21, stronger effect = lower value 0.881 | locus YDL192W, strain arf1, stronger effect = lower value 0.877 | locus YDR001C, strain nth1, stronger effect = lower value 0.889 | locus YDR101C, strain arx1, stronger effect = lower value 0.895 | locus YDR137W, strain rgp1, stronger effect = lower value 0.492 | locus YDR159W, strain sac3, stronger effect = lower value 0.856 | locus YDR297W, strain sur2, stronger effect = lower value 0.905 | locus YDR318W, strain mcm21, stronger effect = lower value 0.867 | locus YDR334W, strain swr1, stronger effect = lower value 0.861 | locus YDR388W, stronger effect = lower value 0.923 | locus YDR392W, strain spt3, stronger effect = lower value 0.371 | locus YDR502C, strain sam2, stronger effect = lower value 0.869 | locus YEL003W, strain gim4, stronger effect = lower value 0.911 | locus YEL061C, strain CIN8 (second series), stronger effect = lower value 0.859 | locus YEL061C, strain CIN8, stronger effect = lower value 0.724 | locus YER015W, strain faa2, stronger effect = lower value 0.925 | locus YER016W, strain bim1, stronger effect = lower value 0.908 | locus YER155C, strain BEM2 (second series), stronger effect = lower value 0.783 | locus YER155C, strain BEM2, stronger effect = lower value 0.862 | locus YER167W, strain BCK2, stronger effect = lower value 0.813 | locus YGL086W, strain mad1, stronger effect = lower value 0.845 | locus YGL167C, strain pmr1, stronger effect = lower value 0.862 | locus YGL253W, strain hxk2, stronger effect = lower value 0.845 | locus YHR027C, strain rpn1, stronger effect = lower value 0.913 | locus YHR079C, strain IRE1 (second series), stronger effect = lower value 0.902 | locus YHR094C, strain hxt1, stronger effect = lower value 0.922 | locus YHR129C, strain ARP1, stronger effect = lower value 0.911 | locus YHR142W, strain chs7, stronger effect = lower value 0.803 | locus YHR200W, strain rpn10, stronger effect = lower value 0.884 | locus YIL066C, strain RNR3, stronger effect = lower value 0.828 | locus YIL125W, strain kgd1, stronger effect = lower value 0.889 | locus YIR030C, strain dcg1, stronger effect = lower value 0.901 | locus YJL092W, strain hpr5, stronger effect = lower value 0.914 | locus YJL095W, strain BCK1 (second series), stronger effect = lower value 0.904 | locus YJL115W, strain asf1, stronger effect = lower value 0.904 | locus YJL129C, strain trk1, stronger effect = lower value 0.722 | locus YJL164C, strain tpk1, stronger effect = lower value 0.896 | locus YJL166W, strain qcr8, stronger effect = lower value 0.88 | locus YJL168C, strain set2, stronger effect = lower value 0.927
0.87 (active) and 0.888 (inactive): locus YHR030C, strain SLT2, stronger effect = lower value
inactive: locus YAL013W, strain DEP1, stronger effect = lower value 0.93 | locus YAL021C, strain ccr4, stronger effect = lower value 0.936 | locus YBR021W, strain FUR4, stronger effect = lower value 0.961 | locus YBR171W, strain sec66, stronger effect = lower value 0.897 | locus YBR229C, strain ROT2, stronger effect = lower value 0.941 | locus YBR231C, strain swc5, stronger effect = lower value 0.922 | locus YBR279W, strain paf1, stronger effect = lower value 0.936 | locus YCL029C, strain bik1, stronger effect = lower value 0.933 | locus YCL061C, strain MRC1, stronger effect = lower value 0.93 | locus YDL005C, strain med2, stronger effect = lower value 0.915 | locus YDL035C, strain GPR1, stronger effect = lower value 0.906 | locus YDL074C, strain BRE1, stronger effect = lower value 0.874 | locus YDL101C, strain DUN1, stronger effect = lower value 0.927 | locus YDL185W, strain tfp1, stronger effect = lower value 0.93 | locus YDR069C, strain doa4, stronger effect = lower value 0.956 | locus YDR162C, strain NBP2, stronger effect = lower value 0.894 | locus YDR195W, strain ref2 1.06 | locus YDR335W, strain msn5, stronger effect = lower value 0.934 | locus YEL037C, strain rad23, stronger effect = lower value 0.926 | locus YER110C, stronger effect = lower value 0.942 | locus YER111C, strain swi4, stronger effect = lower value 0.919 | locus YFR010W, strain ubp6, stronger effect = lower value 0.938 | locus YGL078C, strain dbp3, stronger effect = lower value 0.958 | locus YGL173C, strain kem1, stronger effect = lower value 0.904 | locus YGL227W, strain vid30, stronger effect = lower value 0.926 | locus YGL240W, strain doc1, stronger effect = lower value 0.89 | locus YGL248W, strain PDE1, stronger effect = lower value 0.901 | locus YGR078C, strain PAC10, stronger effect = lower value 0.856 | locus YGR135W, strain pre9, stronger effect = lower value 0.906 | locus YGR252W, strain gcn5, stronger effect = lower value 0.897 | locus YHR013C, strain ard1, stronger effect = lower value 0.871 | locus YHR079C, strain IRE1, stronger effect = lower value 0.895 | locus YIL073C, strain SPO22, stronger effect = lower value 0.783 | locus YJL134W, strain LCB3, stronger effect = lower value 0.974 | locus YJL154C, strain vps35, stronger effect = lower value 0.936 | locus YJL187C, strain SWE1 (second series), stronger effect = lower value 0.925 | locus YJL187C, strain SWE1, stronger effect = lower value 0.932 | locus YJR043C, strain POL32, stronger effect = lower value 0.959 | locus YJR066W, strain TOR1, stronger effect = lower value 0.888

— PubChem BioAssay AID1159580 (chemical genetic matrix, 2015)
